# Assay results: ChEMBL document CHEMBL1961873, “Compounds: GSK PKIS; Assays: Nanosyn kinase panel” (2012)
# How the values were obtained:
# [1] = target: Protein kinase C gamma type (Homo sapiens) (UniProt P05129); settings: at 1 µM;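 further: each value is an averaged percent inhibition of the enzyme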
# [2] = target: T1, Protein kinase C iota type (Homo sapiens) (UniProt P41743); settings: at 0.1 µM
# T1 sequence (whole entry): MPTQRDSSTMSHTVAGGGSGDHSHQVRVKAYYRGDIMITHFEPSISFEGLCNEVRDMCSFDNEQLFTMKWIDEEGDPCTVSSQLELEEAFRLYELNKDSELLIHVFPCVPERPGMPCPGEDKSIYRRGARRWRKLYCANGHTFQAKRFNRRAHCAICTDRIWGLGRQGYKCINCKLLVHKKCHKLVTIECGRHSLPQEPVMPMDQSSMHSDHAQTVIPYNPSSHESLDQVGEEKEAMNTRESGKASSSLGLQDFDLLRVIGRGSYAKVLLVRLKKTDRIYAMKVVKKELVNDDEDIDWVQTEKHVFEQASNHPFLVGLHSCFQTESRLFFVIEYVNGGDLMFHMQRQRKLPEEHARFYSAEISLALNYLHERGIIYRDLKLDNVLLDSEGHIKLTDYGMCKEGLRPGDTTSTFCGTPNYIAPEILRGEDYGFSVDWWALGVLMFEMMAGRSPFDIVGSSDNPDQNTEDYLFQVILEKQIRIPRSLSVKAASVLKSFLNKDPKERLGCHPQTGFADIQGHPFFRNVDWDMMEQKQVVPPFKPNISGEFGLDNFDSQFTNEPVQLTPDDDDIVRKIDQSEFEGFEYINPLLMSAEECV
# [3] = target: T1, Protein kinase C iota type (Homo sapiens); settings: at 1 µM
# [4] = target: Protein kinase C theta type (Homo sapiens) (UniProt Q04759); settings: at 0.1 µM
# [5] = target: Protein kinase C theta type (Homo sapiens) (UniProt Q04759); settings: at 1 µM
# [6] = target: Protein kinase C beta type (Homo sapiens) (UniProt P05771); settings: at 0.1 µM
# [7] = target: Protein kinase C beta type (Homo sapiens) (UniProt P05771); settings: at 1 µM
# [8] = target: T2, Serine/threonine-protein kinase D1 (Homo sapiens) (UniProt Q15139); settings: at 0.1 µM
# T2 sequence (whole entry): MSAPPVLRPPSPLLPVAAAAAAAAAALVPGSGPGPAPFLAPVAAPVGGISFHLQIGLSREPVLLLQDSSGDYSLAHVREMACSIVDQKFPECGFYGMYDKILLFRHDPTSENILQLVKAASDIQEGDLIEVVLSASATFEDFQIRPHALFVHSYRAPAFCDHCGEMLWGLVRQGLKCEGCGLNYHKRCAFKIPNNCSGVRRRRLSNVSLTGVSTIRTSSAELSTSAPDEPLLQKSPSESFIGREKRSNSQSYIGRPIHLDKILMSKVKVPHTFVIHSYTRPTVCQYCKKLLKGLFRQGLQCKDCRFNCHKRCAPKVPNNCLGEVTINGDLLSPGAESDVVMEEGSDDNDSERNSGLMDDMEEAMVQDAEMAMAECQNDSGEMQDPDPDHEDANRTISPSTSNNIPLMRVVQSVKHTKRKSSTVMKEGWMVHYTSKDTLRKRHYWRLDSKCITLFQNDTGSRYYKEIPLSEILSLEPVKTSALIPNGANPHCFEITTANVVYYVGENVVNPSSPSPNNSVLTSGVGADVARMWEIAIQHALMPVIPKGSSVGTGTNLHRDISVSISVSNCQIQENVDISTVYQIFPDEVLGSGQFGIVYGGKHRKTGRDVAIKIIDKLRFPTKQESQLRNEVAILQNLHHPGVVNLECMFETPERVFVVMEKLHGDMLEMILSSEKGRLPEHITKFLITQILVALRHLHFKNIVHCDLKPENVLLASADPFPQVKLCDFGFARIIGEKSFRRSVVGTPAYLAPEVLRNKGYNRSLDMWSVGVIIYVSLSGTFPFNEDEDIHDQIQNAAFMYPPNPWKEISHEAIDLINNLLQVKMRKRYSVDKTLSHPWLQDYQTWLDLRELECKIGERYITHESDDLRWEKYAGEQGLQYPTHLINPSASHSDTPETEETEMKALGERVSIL
# [9] = target: T2, Serine/threonine-protein kinase D1 (Homo sapiens); settings: at 1 µM
# [10] = target: T3, Serine/threonine-protein kinase D2 (Homo sapiens) (UniProt Q9BZL6); settings: at 0.1 µM
# T3 sequence (whole entry): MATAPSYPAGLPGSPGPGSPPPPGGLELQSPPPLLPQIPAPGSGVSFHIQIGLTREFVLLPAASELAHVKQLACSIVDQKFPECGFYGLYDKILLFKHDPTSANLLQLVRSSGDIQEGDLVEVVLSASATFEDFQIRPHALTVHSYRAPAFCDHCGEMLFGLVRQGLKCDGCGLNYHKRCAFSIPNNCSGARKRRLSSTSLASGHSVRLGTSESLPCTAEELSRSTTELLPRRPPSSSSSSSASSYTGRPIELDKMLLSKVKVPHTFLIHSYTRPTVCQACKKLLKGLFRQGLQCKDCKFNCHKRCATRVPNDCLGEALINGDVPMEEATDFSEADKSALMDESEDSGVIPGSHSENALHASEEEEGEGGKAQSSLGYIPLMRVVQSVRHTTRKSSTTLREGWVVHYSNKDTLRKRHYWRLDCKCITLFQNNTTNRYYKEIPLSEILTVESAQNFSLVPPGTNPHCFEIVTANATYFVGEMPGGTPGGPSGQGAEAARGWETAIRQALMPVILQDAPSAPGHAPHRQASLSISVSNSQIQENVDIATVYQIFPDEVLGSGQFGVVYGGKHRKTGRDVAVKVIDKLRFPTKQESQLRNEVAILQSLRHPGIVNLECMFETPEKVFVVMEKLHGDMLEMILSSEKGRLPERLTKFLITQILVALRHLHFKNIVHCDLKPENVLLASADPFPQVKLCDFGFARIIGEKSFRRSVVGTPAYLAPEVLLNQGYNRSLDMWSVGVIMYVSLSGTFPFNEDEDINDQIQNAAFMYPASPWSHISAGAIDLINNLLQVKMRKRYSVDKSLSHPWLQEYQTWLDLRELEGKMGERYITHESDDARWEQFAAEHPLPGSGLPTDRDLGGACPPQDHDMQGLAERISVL
# [11] = target: T3, Serine/threonine-protein kinase D2 (Homo sapiens); settings: at 1 µM
# [12] = target: T4, Serine/threonine-protein kinase D3 (Homo sapiens) (UniProt O94806); settings: at 0.1 µM
# T4 sequence (whole entry): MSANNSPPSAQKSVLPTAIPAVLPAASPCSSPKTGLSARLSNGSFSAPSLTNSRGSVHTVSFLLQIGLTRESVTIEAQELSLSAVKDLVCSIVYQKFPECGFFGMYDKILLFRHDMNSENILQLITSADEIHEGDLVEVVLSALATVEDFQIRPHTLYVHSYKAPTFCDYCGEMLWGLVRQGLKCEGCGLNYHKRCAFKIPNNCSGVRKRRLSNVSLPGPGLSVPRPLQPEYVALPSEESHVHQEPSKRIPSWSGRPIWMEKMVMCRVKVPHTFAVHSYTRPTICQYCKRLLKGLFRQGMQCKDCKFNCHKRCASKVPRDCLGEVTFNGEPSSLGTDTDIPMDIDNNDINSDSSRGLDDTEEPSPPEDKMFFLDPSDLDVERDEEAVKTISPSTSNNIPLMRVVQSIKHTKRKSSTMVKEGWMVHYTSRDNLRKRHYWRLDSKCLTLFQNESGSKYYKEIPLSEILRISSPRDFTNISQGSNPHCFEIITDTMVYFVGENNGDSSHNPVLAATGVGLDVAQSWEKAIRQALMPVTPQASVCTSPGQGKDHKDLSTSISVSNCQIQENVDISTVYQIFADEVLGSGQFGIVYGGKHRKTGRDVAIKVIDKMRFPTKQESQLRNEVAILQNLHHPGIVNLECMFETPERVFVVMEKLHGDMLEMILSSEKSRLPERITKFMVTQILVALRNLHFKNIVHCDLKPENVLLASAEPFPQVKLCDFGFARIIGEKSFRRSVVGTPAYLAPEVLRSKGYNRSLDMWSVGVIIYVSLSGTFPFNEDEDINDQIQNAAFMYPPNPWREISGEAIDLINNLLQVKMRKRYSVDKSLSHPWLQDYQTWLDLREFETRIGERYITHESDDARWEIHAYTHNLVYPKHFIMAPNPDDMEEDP
# [13] = target: T4, Serine/threonine-protein kinase D3 (Homo sapiens); settings: at 1 µM
# [14] = target: T5, cGMP-dependent protein kinase 1 (Homo sapiens) (UniProt Q13976); settings: at 0.1 µM
# T5 sequence (whole entry): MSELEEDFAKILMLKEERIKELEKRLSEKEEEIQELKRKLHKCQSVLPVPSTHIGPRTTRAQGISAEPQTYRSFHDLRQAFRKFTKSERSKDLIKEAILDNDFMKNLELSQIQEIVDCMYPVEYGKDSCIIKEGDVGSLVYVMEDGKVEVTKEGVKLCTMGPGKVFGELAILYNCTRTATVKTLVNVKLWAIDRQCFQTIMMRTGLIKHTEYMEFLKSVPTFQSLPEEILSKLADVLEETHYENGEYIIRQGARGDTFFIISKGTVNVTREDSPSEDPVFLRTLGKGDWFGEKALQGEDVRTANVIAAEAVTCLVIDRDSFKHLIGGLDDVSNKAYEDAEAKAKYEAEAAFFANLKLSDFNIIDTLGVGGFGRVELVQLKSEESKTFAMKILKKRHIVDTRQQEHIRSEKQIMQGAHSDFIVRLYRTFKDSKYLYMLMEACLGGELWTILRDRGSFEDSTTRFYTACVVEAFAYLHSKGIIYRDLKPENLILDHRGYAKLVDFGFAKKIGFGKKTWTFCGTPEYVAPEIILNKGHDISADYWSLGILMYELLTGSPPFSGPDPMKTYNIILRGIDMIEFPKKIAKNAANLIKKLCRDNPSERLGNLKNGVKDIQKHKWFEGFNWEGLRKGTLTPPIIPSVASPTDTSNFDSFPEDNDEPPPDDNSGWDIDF
# [15] = target: T5, cGMP-dependent protein kinase 1 (Homo sapiens); settings: at 1 µM
# [16] = target: T6, cGMP-dependent protein kinase 2 (Homo sapiens) (UniProt Q13237); settings: at 0.1 µM
# T6 sequence (whole entry): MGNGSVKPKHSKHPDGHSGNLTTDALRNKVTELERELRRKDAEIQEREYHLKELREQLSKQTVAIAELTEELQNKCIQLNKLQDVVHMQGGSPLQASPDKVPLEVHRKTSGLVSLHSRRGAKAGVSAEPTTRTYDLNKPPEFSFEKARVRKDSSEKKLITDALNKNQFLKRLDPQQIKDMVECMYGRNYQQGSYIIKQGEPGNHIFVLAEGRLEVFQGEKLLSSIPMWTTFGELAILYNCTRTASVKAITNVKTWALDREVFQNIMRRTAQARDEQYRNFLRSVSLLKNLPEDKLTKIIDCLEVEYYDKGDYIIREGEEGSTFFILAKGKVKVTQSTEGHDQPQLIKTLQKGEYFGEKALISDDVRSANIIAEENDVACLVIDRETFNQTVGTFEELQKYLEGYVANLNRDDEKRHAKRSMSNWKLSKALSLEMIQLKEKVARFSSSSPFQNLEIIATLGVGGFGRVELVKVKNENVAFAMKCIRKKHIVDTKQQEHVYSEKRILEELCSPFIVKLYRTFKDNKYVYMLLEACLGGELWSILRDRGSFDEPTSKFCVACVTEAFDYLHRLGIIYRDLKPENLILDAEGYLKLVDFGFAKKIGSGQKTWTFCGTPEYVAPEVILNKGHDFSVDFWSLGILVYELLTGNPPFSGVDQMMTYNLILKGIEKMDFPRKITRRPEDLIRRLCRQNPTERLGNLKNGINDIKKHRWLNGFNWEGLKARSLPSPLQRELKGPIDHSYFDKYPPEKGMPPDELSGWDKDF
# [17] = target: T6, cGMP-dependent protein kinase 2 (Homo sapiens); settings: at 1 µM
# [18] = target: T7, cAMP-dependent protein kinase catalytic subunit PRKX (Homo sapiens) (UniProt P51817); settings: at 0.1 µM
# T7 sequence (whole entry): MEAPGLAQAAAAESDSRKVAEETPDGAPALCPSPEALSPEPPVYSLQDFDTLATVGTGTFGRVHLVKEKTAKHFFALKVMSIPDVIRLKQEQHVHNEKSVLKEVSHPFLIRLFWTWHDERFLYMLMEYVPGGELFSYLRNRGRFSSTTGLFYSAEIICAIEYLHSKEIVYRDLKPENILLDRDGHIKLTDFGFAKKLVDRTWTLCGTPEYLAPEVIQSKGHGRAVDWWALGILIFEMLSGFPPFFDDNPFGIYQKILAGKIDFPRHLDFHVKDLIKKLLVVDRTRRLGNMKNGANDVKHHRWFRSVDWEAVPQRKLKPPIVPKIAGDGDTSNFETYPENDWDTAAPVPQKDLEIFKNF
# [19] = target: T7, cAMP-dependent protein kinase catalytic subunit PRKX (Homo sapiens); settings: at 1 µM
# [20] = target: Rho-associated protein kinase 1 (Homo sapiens) (UniProt Q13464); settings: at 0.1 µM;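 further: values are mean percent inhibition of ROCK1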
# Sequence of Rho-associated protein kinase 1 (Homo sapiens) (Q13464 2-1354 limits assumed): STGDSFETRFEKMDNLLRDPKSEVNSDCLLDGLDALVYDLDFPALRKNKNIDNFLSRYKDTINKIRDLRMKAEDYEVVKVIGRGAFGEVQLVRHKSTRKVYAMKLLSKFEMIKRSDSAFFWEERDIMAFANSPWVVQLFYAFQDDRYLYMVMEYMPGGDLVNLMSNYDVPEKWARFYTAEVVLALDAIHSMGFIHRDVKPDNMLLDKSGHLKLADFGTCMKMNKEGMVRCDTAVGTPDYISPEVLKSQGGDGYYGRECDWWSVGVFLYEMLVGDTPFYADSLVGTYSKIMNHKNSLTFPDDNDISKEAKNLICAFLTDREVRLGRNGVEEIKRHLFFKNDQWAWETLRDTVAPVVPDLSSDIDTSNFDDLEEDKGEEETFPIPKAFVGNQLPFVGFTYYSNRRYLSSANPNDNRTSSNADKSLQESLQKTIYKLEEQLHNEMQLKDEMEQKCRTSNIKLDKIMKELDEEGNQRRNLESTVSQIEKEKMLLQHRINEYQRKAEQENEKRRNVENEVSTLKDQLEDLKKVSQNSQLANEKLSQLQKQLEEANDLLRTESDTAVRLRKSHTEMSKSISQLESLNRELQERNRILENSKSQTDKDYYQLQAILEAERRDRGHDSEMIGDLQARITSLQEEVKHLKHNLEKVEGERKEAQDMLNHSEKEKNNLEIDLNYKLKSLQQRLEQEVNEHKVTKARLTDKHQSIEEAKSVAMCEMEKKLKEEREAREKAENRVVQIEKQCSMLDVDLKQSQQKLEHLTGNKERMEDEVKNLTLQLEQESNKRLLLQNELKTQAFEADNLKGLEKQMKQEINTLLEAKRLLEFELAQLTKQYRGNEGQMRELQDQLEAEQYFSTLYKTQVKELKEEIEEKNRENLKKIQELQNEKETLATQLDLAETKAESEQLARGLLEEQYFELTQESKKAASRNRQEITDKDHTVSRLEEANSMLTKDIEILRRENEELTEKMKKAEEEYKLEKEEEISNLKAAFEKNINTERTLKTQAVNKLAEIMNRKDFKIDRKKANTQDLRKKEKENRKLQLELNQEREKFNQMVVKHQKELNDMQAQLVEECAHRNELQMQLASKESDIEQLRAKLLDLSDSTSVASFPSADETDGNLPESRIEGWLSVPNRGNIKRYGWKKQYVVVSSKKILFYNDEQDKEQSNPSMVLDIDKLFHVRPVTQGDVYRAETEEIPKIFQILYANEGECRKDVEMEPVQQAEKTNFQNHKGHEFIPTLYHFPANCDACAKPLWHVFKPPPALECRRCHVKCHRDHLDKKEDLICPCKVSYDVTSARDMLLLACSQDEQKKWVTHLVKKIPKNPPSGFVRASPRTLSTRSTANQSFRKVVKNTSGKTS
# Sequence of Protein kinase C beta type (Homo sapiens) (P05771 2-671 limits assumed): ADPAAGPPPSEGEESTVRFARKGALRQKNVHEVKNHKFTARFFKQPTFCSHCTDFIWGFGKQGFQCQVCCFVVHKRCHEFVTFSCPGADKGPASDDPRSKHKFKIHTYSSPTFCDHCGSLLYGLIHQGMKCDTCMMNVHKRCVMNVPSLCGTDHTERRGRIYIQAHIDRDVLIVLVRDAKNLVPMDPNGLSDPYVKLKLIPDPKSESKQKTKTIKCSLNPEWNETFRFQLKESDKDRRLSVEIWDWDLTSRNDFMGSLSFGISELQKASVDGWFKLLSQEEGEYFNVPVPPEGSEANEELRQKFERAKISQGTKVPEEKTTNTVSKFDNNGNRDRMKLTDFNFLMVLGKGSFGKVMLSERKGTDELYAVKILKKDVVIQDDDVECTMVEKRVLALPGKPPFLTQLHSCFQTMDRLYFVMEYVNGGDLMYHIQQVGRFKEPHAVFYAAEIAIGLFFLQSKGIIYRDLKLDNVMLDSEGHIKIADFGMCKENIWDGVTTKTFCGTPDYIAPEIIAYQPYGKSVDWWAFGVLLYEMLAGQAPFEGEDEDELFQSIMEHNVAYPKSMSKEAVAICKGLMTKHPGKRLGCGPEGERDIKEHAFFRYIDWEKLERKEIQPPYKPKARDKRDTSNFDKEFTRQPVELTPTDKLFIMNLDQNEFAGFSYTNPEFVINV
# Sequence of Protein kinase C theta type (Homo sapiens) (Q04759 whole entry, looked up): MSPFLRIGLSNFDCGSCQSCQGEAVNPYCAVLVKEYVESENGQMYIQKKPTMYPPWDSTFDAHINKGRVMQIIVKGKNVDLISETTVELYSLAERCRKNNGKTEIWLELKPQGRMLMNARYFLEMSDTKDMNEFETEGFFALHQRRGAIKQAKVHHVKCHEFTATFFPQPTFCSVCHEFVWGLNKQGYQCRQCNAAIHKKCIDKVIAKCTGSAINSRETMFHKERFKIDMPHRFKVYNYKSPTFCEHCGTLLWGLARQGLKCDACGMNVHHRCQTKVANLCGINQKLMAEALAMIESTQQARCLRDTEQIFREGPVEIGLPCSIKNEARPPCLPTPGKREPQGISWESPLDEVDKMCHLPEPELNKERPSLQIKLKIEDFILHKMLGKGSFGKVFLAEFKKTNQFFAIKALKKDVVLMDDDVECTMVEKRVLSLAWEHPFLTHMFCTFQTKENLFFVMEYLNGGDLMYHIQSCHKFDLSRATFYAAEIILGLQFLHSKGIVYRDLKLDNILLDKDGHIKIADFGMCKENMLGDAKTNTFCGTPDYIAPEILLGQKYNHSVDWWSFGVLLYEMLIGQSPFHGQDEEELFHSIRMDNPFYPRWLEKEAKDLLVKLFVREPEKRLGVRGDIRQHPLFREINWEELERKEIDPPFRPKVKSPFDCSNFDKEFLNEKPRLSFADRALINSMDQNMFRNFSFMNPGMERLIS
structure (smiles),measurement,setting,value
Fc1ccc(-c2ncn(C3CCNCC3)c2-c2ccnc(Oc3ccc4c(c3)OCO4)n2)cc1,inhibition,[1],6.16%
same,inhibition,[2],4.45%
same,inhibition,[3],4.29%
same,inhibition,[4],3.38%
same,inhibition,[5],3.39%
same,inhibition,[6],1.38%
same,inhibition,[7],5.69%
same,inhibition,[8],4.85%
same,inhibition,[9],12.4%
same,inhibition,[10],5.35%
same,inhibition,[11],9.53%
same,inhibition,[12],5.01%
same,inhibition,[13],9.26%
same,inhibition,[14],2.62%
same,inhibition,[15],2.47%
same,inhibition,[16],3.43%
same,inhibition,[17],2.62%
same,inhibition,[18],1.9%
same,inhibition,[19],2.4%
same,inhibition,[20],2.94%
